Inconclusive results are not listed. The source made the active and inactive calls. Calls follow the shape of the dose curve; as a rule, active = well fitted curve in the direction sought with a large enough effect; inconclusive = small, poorly fitted or top-dose-only effect, or another doubt; inactive = no such curve, though single readings can be large; an effect the other way counts as inactive or inconclusive.

In PubChem BioAssay (NCATS) one finds Potency data, which are given here for 21 compounds.

In test [1] the target is Voltage-gated inwardly rectifying potassium channel KCNH2 (Homo sapiens) (UniProt Q12809). Kind of test: qHTS Assay for Small Molecule Inhibitors of the Human hERG Channel Activity (AID 588834).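 Also: lower thallium flux fluorescence means stronger hERG block; nearly all actives have a fitted effect of over 50% in size.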 In outline:
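hERG block measured as reduced thallium-dye (FluxOR) fluorescence after stimulation buffer addition, read over 2 min. Cells were hERG-BacMam-transduced U2OS exposed to compound ~10 min […]; concentration-response fitted with Hill equation for AC50.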
In general terms: qHTS replaces the single test concentration by a dilution series.

In test [2] the target is Luciferin 4-monooxygenase (Photinus pyralis) (UniProt P08659). Nature of the test: Biochemical firefly luciferase enzyme assay for NPC (AID 624030). Also: nearly all actives have a fitted effect of over 70% in size. The method, boiled down: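 Counter-screen for direct inhibition of the luciferase enzyme by approved-drug library compounds, run at 10 nM enzyme in 50 mM Tris acetate (final). Luminescence was read within 5 min of enzyme-buffer addition and normalized to PTC124 versus DMSO (0%).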

Test [3] in a line: S16 Schwann cell viability assay (CellTiter-Glo assay) (AID 624031). Also: nearly all actives have a fitted effect of over 70% in size. In outline: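 Following overnight culture in 10% FBS DMEM, parental S16 rat Schwann cells are dosed for 24 h at 37 °C. Viability is read as CellTiter-Glo luminescence and expressed as % activity relative to DMSO (0%) and no-cell wells.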
(In ATP-based viability assays light output follows the ATP content of the culture.)

Test [4] is described as follows: S16 Schwann cell PMP22 intronic element firefly luciferase assay (AID 624032). Also: nearly all actives have a fitted effect of over 30% in size. In outline: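 Rat S16 Schwann cells stably carrying a PMP22 intronic element-driven Fluc reporter were seeded overnight, then exposed to compounds for 24 h at 37 °C. Luminescence was normalized to PTC124 (positive control) and DMSO (0% activity).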
Potency is read from the fitted curve at half-maximal effect.

Sequence of Luciferin 4-monooxygenase (Photinus pyralis) (P08659 whole entry, looked up): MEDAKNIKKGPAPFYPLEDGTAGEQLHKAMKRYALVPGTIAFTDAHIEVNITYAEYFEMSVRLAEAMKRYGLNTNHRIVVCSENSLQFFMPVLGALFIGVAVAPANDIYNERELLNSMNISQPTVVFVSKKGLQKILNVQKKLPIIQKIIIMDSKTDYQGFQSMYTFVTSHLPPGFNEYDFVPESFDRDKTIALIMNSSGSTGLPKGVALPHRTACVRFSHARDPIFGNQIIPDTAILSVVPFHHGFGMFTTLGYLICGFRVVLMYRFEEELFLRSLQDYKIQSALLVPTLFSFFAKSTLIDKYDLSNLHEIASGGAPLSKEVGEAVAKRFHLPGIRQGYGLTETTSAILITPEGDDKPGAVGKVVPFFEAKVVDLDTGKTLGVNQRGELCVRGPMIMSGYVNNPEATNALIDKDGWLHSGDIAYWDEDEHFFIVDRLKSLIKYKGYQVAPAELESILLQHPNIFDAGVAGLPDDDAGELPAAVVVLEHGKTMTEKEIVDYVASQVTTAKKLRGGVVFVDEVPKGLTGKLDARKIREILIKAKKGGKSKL
Sequence of Voltage-gated inwardly rectifying potassium channel KCNH2 (Homo sapiens) (Q12809 whole entry, looked up): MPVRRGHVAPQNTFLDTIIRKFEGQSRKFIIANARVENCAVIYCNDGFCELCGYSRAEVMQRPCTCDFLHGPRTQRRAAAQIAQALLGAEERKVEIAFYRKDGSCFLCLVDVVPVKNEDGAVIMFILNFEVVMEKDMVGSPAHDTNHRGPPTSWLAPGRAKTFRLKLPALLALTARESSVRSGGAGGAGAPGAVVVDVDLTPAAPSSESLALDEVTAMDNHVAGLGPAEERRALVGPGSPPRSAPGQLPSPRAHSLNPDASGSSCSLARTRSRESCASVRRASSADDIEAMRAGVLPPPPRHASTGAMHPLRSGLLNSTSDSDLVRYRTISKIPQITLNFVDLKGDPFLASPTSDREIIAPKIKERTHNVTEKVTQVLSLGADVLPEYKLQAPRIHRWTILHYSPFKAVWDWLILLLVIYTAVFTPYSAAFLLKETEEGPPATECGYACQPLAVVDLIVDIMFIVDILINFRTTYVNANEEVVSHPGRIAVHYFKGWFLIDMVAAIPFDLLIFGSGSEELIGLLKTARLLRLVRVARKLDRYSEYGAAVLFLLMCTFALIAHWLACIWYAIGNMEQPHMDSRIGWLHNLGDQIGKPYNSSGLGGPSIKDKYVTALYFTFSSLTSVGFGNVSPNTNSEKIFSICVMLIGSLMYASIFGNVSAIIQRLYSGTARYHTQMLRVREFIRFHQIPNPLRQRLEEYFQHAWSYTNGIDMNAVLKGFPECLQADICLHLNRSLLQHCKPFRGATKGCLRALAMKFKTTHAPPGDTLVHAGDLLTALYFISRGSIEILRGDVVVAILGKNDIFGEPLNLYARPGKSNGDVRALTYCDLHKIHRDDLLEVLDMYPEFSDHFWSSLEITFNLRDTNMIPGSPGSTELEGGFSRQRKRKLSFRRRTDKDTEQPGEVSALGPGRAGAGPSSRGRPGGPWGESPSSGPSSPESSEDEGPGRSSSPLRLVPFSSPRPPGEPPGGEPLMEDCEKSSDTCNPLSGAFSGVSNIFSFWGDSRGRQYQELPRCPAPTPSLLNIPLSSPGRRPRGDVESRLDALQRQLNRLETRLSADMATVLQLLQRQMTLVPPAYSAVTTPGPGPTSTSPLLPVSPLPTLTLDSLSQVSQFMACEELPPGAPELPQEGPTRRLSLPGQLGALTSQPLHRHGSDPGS

Consider `CCN(CC)C(=O)/C(Cl)=C(\C)OP(=O)(OC)OC`, for which the Potency result in test [1], in test [2] and in test [3] was “inactive” each time.
As for `Clc1ccc(Cl)cc1`, the Potency result in test [1], in test [2], in test [3] and in test [4] was “inactive” throughout.
Regarding `CC(=O)OC1CN2CCC1CC2` (stereo unspecified), the Potency entry in test [1], in test [2] and in test [3] was “inactive” each time.
Take `[S]=[Sb](=[S])[S][Sb](=[S])=[S]`: the Potency result in test [1] is “inactive”.
Take `Oc1cccc[c]1[Hg][Cl]`: the Potency in test [1] is 20 µM (active); in test [2], 10.2 µM (active); in test [3], 1.28 µM (active); in test [4], 0.642 µM (active).
The matching figures for `CCC1(C)CC(=O)NC(=O)C1`: “inactive”, “inactive”, “inactive” and “inactive”.
`C[C@H]1CC[C@]2(NC1)O[C@H]1C[C@H]3[C@@H]4CC[C@H]5C[C@@H](O[C@@H]6O[C@H](CO)[C@H](O[C@@H]7O[C@H](CO)[C@@H](O)[C@H](O[C@@H]8OC[C@@H](O)[C@H](O)[C@H]8O)[C@H]7O[C@@H]7O[C@H](CO)[C@@H](O)[C@H](O)[C@H]7O)[C@H](O)[C@H]6O)CC[C@]5(C)[C@H]4CC[C@]3(C)[C@H]1[C@@H]2C`: the Potency in test [1] was 15.8 µM (active).
As to `CC1(C)S[C@@H]2[C@H](N)C(=O)N2[C@H]1C(=O)O`, the Potency entry in test [1] was “inactive”.
Regarding `CC1(C)[C@H](C=C(Cl)Cl)[C@H]1C(=O)OCc1c(F)c(F)cc(F)c1F`, the Potency entry in test [1] is “inactive”.
Turning to `CNc1ccc(C(=O)CC(O)CCC(C)C2OC(=O)CC(O)CC(=O)CC(O)CC(O)CC(O)CC(O)CC3(O)CC(O)C(C(=O)OC)C(CC(O[C@@H]4O[C@H](C)[C@@H](O)[C@H](N)[C@@H]4O)/C=C/C=C/C=C/C=C/C=C/C=C/C=C/C2C)O3)cc1` (stereo partly specified), in test [1], the Potency result was “inactive”.
Turning to `COc1ccc2c3c1O[C@H]1C(=O)CC[C@H]4[C@@H](C2)N(C)CC[C@]314`, the Potency result in test [1], in test [2] and in test [3] was “inactive” in each case.
Turning to `C[N+]1(C)CCC(OC(=O)C(c2ccccc2)c2ccccc2)CC1`, the Potency result in test [1] was “inactive”.
Regarding `COc1ccc(OC)c([C@@H](O)[C@H](C)N)c1`, the Potency entry in test [1] is “inactive”.
On the same count and under the same terms, for `CN[C@H]1C[C@@H](N)[C@H](O)[C@@H](O[C@@H]2O[C@H](CO)[C@H](O)[C@@H]3OC4(O[C@H]23)O[C@H](C(N)CO)[C@H](O)[C@H](O)[C@H]4O)[C@@H]1O` (stereo partly specified) the value was “inactive”.
`S=C(S)N1CCNCC1`: the Potency result in test [1], in test [2], in test [3] and in test [4] was “inactive” throughout.
For `CC(Cc1ccccc1)NC=O` (stereo unspecified), the Potency result in test [1], in test [2], in test [3] and in test [4] was “inactive” each time.
For the compound `CCOC(=O)/C=C(C)/C=C/C[C@@H](C)CCCC(C)C`, the Potency result in test [1] is “inactive”.
Regarding `O=C(CS(=O)C(c1ccccc1)c1ccccc1)NO` (stereo unspecified), the Potency entry in test [1] and in test [2] was “inactive” in each case.
As to `COc1ccc2c3c1O[C@H]1[C@@H](O)C=C[C@H]4[C@@H](C2)NCC[C@@]341`, the Potency entry in test [1] was “inactive”.
For `N#CC1(N2CCCCC2)CCCCC1`, the Potency entry in test [1], in test [2], in test [3] and in test [4] was “inactive” in each case.
Turning to `CC(=O)O[C@H]1C[C@H](O[C@H]2[C@@H](O)C[C@H](O[C@H]3[C@@H](O)C[C@H](O[C@H]4CC[C@@]5(C)[C@H](CC[C@@H]6[C@@H]5C[C@@H](O)[C@]5(C)[C@@H](C7=CC(=O)OC7)CC[C@]65O)C4)O[C@@H]3C)O[C@@H]2C)O[C@H](C)[C@H]1O[C@@H]1O[C@H](CO)[C@@H](O)[C@H](O)[C@H]1O`, in test [1], the Potency entry is “inactive”.
